Experimental data reported in PMC6689086.

Assays:
[1] = molecular target: ATP-dependent molecular chaperone HSC82 (UniProt P15108); assay: mass-spectrometry hit list; affinity purification or IP with mass spectrometry
Heat shock protein SSA1 = Heat shock protein SSA1 (UniProt P10591); assay: as above
Heat shock protein SSA1, sequence (P10591 whole entry): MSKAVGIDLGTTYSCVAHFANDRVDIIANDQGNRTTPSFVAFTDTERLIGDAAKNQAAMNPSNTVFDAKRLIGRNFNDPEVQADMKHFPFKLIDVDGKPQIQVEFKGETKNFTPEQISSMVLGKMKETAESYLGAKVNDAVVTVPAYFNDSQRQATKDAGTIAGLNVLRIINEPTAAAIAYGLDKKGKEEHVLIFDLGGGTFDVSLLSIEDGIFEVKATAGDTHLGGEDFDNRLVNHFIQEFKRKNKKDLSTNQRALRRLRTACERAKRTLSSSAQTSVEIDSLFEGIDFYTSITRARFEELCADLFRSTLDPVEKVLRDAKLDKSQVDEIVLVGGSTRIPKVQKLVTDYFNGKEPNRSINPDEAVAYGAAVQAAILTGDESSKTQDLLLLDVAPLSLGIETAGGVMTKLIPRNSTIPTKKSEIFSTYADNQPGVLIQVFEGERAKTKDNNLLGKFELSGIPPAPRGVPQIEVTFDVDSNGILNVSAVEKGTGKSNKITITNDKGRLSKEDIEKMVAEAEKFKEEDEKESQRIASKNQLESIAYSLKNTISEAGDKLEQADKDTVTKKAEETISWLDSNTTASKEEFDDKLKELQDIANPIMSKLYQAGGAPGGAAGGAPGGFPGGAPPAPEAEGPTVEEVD

Heat shock protein SSA1, P10591, sequence (P10591 whole entry): as above
ATP-dependent molecular chaperone HSC82, sequence (P15108 whole entry): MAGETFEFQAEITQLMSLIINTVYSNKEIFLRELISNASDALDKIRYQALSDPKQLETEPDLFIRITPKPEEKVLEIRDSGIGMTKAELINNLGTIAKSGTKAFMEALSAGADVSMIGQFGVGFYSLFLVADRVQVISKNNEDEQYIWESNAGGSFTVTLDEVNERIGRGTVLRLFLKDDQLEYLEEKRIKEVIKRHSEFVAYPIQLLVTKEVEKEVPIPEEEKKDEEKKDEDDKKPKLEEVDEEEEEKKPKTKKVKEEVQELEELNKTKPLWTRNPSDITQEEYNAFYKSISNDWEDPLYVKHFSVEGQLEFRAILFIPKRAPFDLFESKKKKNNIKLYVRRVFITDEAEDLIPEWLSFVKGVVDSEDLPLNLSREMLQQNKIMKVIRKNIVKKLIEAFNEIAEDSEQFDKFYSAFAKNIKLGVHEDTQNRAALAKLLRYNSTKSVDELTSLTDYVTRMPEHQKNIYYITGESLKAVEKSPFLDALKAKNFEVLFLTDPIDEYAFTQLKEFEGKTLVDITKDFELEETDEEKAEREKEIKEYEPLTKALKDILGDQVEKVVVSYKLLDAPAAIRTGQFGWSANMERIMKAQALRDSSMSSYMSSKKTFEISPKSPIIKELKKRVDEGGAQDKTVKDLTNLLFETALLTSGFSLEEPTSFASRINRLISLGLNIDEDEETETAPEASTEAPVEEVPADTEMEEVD

Row | Substance | listed as a hit [1] | listed as a hit (Heat shock protein SSA1)
1 | Heat shock protein SSA1, P10591 | yes | –
2 | ATP-dependent molecular chaperone HSP82, P02829 | – | yes
